Results filed as inconclusive are left out. Activity calls are given as the source filed them. Unless noted, calls come from the whole dose curve; as a rule, active = well fitted curve in the direction sought with a large enough effect; inconclusive = small, poorly fitted or top-dose-only effect, or another doubt; inactive = no such curve, though single readings can be large; an effect the other way counts as inactive or inconclusive.
How the values were obtained:
[1] = molecular target: Lysosomal acid glucosylceramidase (Homo sapiens) (UniProt P04062); test: Glucocerebrosidase-p2 (AID 348; in the data active = potency below about 10 µM; note: potency is the fitted concentration of half-maximal effect); conditions: purified GBA, blue fluorogenic substrate, 40 min
How it was run: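 Normal human glucocerebrosidase (0.2 nM) with blue fluorogenic substrate (80 uM final) in citrate/phosphate pH 5.9 with 10mM sodium taurocholate, 0.01% tween-20; 40 min RT, NaOH/glycine stop; fluorescence Ex 365/Em 440; AC50 from a titration from 0.6 nM upwards.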

[2] = molecular target: Cytochrome P450 1A2 (Homo sapiens) (UniProt P05177); test: p450-cyp1a2 (AID 410; calls by dose curve; note: potency is the fitted concentration of half-maximal effect); conditions: recombinant CYP1A2, luciferin-ME demethylation, luminescence; series mostly up to 57 µM
How it was run: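 20nM CYP1A2, 100uM Luciferin-ME (=Km), 100mM KPO4; cpd 10 min RT; +NADPH regen, 60 min RT; stop/detect 20 min; luminescence. Normalized to furafylline 57 uM = full inhibition.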

[3] = NFAT Signaling Pathway (AID 444; active = well fitted curve in either direction with a large enough effect, not every such curve was filed as active;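 note: carbachol stimulus at about its EC50 of 1 µM final; % is set by controls: 0 for no effect and ±100 for the full control effect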); conditions: Jurkat NFAT-bla M1, carbachol, beta-lactamase ratio, 5 h; at 7.69 µM (top of the series) unless noted
How it was run: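 Jurkat cells carrying an NFAT-driven β-lactamase reporter and co-transfected muscarinic M1 receptor were treated with compound plus carbachol (1 uM final, an EC50 level) for 5 h at 37 °C. CCF4 loading followed for 1 h at RT; 460/530 nm ratio gave %activity.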

[4] = Stat Signaling Pathway (AID 446; active = well fitted curve in either direction with a large enough effect, not every such curve was filed as active;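 note: ME-180 cervical cancer cells given 40 pM IL-6 alongside compound; SIE-controlled beta-lactamase reporter measured as 460/530 nm FRET emission ratio; % is set by controls: 0 for no effect and ±100 for the full control effect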); conditions: ME-180 SIE beta-lactamase reporter, IL-6 stimulated, 5 h; at 7.69 µM (top of the series) unless noted
How it was run: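 FRET read-out (405 nm excitation, 460/530 nm emission) of a beta-lactamase reporter under a STAT-inducible element in ME-180 cervical carcinoma cells. Cells with compound receive 40 pM IL-6 for 5 h. Values are normalised to AC90 stimulation and AC90 JAK-inhibitor controls.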

[5] = molecular target: Glucocorticoid receptor (Homo sapiens) (UniProt P04150); test: GR-GFP Redistribution (AID 450;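 active = compounds whose dose series gives a full or clear partial fitted curve of increased nuclear translocation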; note: potency is the fitted concentration of half-maximal effect); conditions: U2OS GR-GFP nuclear translocation, laser cytometry, 2 h
[6] = molecular target: Glucocorticoid receptor (Homo sapiens) (UniProt P04150); test: GR-EFC Redistribution (AID 451; calls by dose curve; note: potency is the fitted concentration of half-maximal effect); conditions: CHO-K1 GR-EFC translocation, beta-gal luminescence, 2 h
How it was run: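 CHO-K1 cells stably expressing nuclear-localized β-gal enzyme acceptor and GR fused C-terminally to the enzyme donor fragment; ligand-driven nuclear translocation restores β-gal by complementation. Compounds titrated up to 46 uM final, 2 h at 37 °C; luminescence read.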

[7] = molecular target: Mitogen-activated protein kinase 10 (Mus musculus) (UniProt Q61831); test: JNK3 AlphaScreen Assay (AID 530; active = well fitted curve in either direction with a large enough effect, not every such curve was filed as active;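 note: kinase came from lysate of stimulated human HepG2 cells; signal reports phosphorylation of biotinylated GST-cJun 1-79 at Ser73 with 10 µM ATP; % is set by controls: 0 for no effect and ±100 for the full control effect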); conditions: JNK3 lysate, c-Jun phosphorylation; series mostly up to 57.1 µM
How it was run: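 Biotinylated GST-cJun(1-79) served as substrate for JNK3 in HepG2 lysates stimulated with IL-1beta and TNF-alpha. ATP was 10 uM final, pH 7.6. Ser73 phosphorylation was quantified by AlphaScreen (680 nm excitation).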

[8] = molecular target: Cytochrome P450 3A4 (Homo sapiens) (UniProt P08684); test: qHTS Assay for Inhibitors and Substrates of Cytochrome P450 3A4 (AID 884); conditions: recombinant CYP3A4, Luciferin-PPXE luminescence; series mostly up to 57.1 µM; note: potency is the fitted concentration of half-maximal effect; nearly all actives have a fitted effect of over 50% in size
How it was run: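 Luminescent readout of luciferin produced by CYP3A4 (20 nM) dealkylation of Luciferin-PPXE, 25 uM (its KM). NADPH-driven reaction ran 60 min at RT after 10 min compound preincubation; data scaled to 57 uM ketoconazole as 100% inhibition.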

[9] = molecular target: Cytochrome P450 3A4 (Homo sapiens) (UniProt P08684); test: qHTS Assay for Activators of Cytochrome P450 3A4 (AID 885); conditions: recombinant CYP3A4, Luciferin-PPXE luminescence, 60 min; series mostly up to 57.1 µM; note: nearly all actives have a fitted effect of over 65% in size
How it was run: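 Luminescent readout of luciferin formed from 25 uM Luciferin-PPXE (KM level) by 20 nM CYP3A4 in 200 mM KPO4, with 60 min NADPH-driven reaction at room temperature after 10 min compound exposure. Ketoconazole (57 uM) defined 100% inhibition.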

[10] = molecular target: Dual specificity protein kinase CLK4 (Homo sapiens) (UniProt Q9HAZ1); test: qHTS Assay for Inhibitors of CDC-like Kinase 4 (Kinase-Glo Assay) (AID 1770); conditions: recombinant Clk4, Kinase-Glo ATP depletion luminescence; series mostly up to 66.7 µM; note: % is set by controls: 0 for no effect and ±100 for the full control effect; nearly all actives have a fitted effect of over 65% in size
How it was run: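 Luminescent ATP-depletion read-out (Kinase-Glo) after 4.5 h room-temperature reaction of Clk4 (25 nM final) with RS peptide (100 uM) and ATP (1 uM), pH 7.5 Tris buffer with MgCl2 and DTT.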

[11] = molecular target: Dual specificity protein kinase CLK4 (Homo sapiens) (UniProt Q9HAZ1); test: qHTS Assay for Inhibitors of CDC-like Kinase 4 (ADP-Glo Assay) (AID 1771); conditions: recombinant CLK4, ADP-Glo luminescence; series mostly up to 80 µM; note: % is set by controls: 0 for no effect and ±100 for the full control effect; nearly all actives have a fitted effect of over 70% in size
How it was run: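 25 nM Clk4, 100 uM RS peptide, 1 uM ATP (final); 2 mM MgCl2, 0.5 mM EGTA, 2.5 mM DTT, 0.01% Triton X-100; 1 hr RT. ADP-Glo readout: ATP depletion 45 min, conversion/luciferase 30 min, luminescence.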

[12] = molecular target: Dual specificity protein kinase CLK4 (Homo sapiens) (UniProt Q9HAZ1); test: qHTS Assay for Inhibitors of CDC-like Kinase 4 (ADP-FP Assay) (AID 1795); conditions: Transcreener ADP fluorescence polarization; series mostly up to 50 µM;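 note: recombinant human CLK4 phosphorylating RS repeat peptide at 1 µM ATP; % is set by controls: 0 for no effect and ±100 for the full control effect; nearly all actives have a fitted effect of over 60% in size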
How it was run: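 Kinase activity was measured as ADP production using Transcreener orange tracer (4 nM) and ADP antibody (1 ug/mL) fluorescence polarization, with ADP calculated from a calibration curve. The 1 h reaction contained 6.25 nM Clk4, 1 uM ATP and 100 uM RS peptide at pH 7.5 with Mg2+.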

[13] = molecular target: Ubiquitin carboxyl-terminal hydrolase 1 (Homo sapiens) (UniProt O94782); test: Inhibitors of USP1/UAF1: Pilot qHTS (AID 504865); conditions: purified USP1/UAF1, Ub-rhodamine cleavage fluorescence; series mostly up to 54.9 µM;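 note: rhodamine fluorescence freed from ubiquitin-rhodamine substrate followed over time; top concentration of the series differs between compounds; % is set by controls: 0 for no effect and ±100 for the full control effect; nearly all actives have a fitted effect of over 35% in size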
How it was run: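 Deubiquitinase activity followed as kinetic rhodamine fluorescence release from 150 nM Ub-Rho. 1 nM USP1/UAF1 with compound, after 15 min room-temperature preincubation, in HEPES pH 7.8 buffer containing TCEP, EDTA, BSA and Tween-20.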

[14] = Primary qHTS for small molecule stabilizers of the endoplasmic reticulum resident proteome: Secreted ER Calcium Modulated Protein (SERCaMP) assay (AID 1508630); conditions: SH-SY5Y GLuc-SERCaMP (Gaussia luciferase released on ER calcium loss) secretion, thapsigargin, luminescence; series mostly up to 38.4 µM; note: % is set by controls: 0 for no effect and ±100 for the full control effect
How it was run: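 The SH-SY5Y reporter protocol was run at 3 concentrations up to 38.3 uM (primary) or 11 concentrations (follow-up): 16 h compound, 100 nM thapsigargin for 4 h, then extracellular luciferase luminescence.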

[15] = AP1 Signaling Pathway (AID 357; active = well fitted curve in either direction with a large enough effect, not every such curve was filed as active; note: % is set by controls: 0 for no effect and ±100 for the full control effect); conditions: ME-180 AP-1-bla reporter, EGF-induced, beta-lactamase ratio, 5 h; at 7.69 µM (top of the series) unless noted
How it was run: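 In this screen, ME-180 cells in Opti-MEM with 0.5% dialyzed FBS received EC50 EGF and compound titrations for 5 h. AP-1 reporter beta-lactamase was detected via CCF4 ratio, giving AC50 for positive and negative modulators.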

[16] = molecular target: 3',5'-cyclic-AMP phosphodiesterase 4B (Homo sapiens) (UniProt Q07343); test: qHTS Assay for Inhibitors of PDE-IV (AID 607; active = well fitted activation curve with a large enough effect in the main read-out, with a control signal flat, not every such curve was filed as active; note: % of control where 0% means no effect); conditions: HEK293 ACTOne CNG channel cells, membrane potential fluorescence; series mostly up to 22.9 µM
How it was run: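 Cell-based read-out of cAMP via a modified cyclic nucleotide-gated channel and membrane potential dye (535/590 nm) in HEK293 cells expressing PDE4 endogenously. Compounds tested up to 22.9 uM final; 100 uM RO 20-1724 reference.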

[17] = molecular target: Cytochrome P450 2C19 (Homo sapiens) (UniProt P33261); test: qHTS Assay for Inhibitors and Substrates of Cytochrome P450 2C19 (AID 899); conditions: recombinant CYP2C19, luciferin-H EGE luminescence; series mostly up to 57.1 µM; note: % is set by controls: 0 for no effect and ±100 for the full control effect; nearly all actives have a fitted effect of over 60% in size
How it was run: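 In 50mM KPO4, the reaction held 5nM enzyme and KM-level (10uM) Luciferin-H EGE; it ran 60 min at 37C after NADPH regeneration and a 10 min compound preincubation. Luminescence values were scaled to 57uM ketoconazole as complete inhibition.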

[18] = qHTS Assay for Identification of Small Molecule Agonists for Hypoxia Response Element Signaling Pathway (AID 914; active = well fitted activation curve with a large enough effect in the signal ratio, with a control signal flat, not every such curve was filed as active; the % refers to the signal ratio; note: potency is the fitted concentration of half-maximal effect); conditions: ME-180 (cervical carcinoma) HRE-bla reporter, beta-lactamase ratio, CoCl2, 17 h; activation: active compounds read high
How it was run: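 In Opti-MEM containing 0.5% dialyzed FBS and 10 mM HEPES, ME-180 HRE-bla cells received a compound titration and EC50 CoCl2. They were incubated 17 hours, then CCF4-loaded 2.5 hours at room temperature before ratio reading.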

Chain of 3',5'-cyclic-AMP phosphodiesterase 4B (Homo sapiens) (Q07343 whole entry, looked up): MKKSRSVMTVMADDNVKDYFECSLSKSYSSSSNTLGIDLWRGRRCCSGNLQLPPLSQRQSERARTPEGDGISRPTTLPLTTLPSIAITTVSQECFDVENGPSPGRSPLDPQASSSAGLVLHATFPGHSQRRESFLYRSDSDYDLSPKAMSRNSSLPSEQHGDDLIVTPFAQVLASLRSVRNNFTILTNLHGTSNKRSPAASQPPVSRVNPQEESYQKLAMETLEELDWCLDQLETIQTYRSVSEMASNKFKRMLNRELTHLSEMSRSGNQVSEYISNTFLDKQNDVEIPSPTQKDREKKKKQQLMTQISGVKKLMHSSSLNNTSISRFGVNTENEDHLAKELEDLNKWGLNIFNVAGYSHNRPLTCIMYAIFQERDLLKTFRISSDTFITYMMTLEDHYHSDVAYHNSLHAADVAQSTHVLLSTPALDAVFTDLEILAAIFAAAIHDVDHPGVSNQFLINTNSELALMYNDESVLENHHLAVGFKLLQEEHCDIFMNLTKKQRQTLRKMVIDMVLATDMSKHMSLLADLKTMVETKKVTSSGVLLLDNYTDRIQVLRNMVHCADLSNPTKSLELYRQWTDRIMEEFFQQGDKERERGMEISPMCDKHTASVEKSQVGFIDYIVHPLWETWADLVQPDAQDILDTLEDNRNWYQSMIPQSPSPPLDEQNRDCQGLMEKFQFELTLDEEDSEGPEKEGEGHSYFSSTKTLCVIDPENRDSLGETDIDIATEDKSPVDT
Chain of Cytochrome P450 3A4 (Homo sapiens) (P08684 whole entry, looked up): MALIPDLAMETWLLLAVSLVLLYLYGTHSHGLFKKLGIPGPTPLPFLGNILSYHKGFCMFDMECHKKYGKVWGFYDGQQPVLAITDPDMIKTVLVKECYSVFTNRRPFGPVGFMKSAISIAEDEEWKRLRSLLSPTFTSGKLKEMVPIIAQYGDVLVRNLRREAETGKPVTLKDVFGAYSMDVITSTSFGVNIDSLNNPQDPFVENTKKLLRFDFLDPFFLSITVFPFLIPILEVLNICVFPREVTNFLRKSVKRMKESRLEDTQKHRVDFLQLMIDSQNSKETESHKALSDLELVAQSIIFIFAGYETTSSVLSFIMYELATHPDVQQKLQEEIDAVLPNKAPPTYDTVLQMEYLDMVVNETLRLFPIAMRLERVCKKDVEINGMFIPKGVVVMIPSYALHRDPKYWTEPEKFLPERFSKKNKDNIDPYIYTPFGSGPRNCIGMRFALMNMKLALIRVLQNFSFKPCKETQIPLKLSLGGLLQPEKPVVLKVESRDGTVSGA
Chain of Cytochrome P450 1A2 (Homo sapiens) (P05177 whole entry, looked up): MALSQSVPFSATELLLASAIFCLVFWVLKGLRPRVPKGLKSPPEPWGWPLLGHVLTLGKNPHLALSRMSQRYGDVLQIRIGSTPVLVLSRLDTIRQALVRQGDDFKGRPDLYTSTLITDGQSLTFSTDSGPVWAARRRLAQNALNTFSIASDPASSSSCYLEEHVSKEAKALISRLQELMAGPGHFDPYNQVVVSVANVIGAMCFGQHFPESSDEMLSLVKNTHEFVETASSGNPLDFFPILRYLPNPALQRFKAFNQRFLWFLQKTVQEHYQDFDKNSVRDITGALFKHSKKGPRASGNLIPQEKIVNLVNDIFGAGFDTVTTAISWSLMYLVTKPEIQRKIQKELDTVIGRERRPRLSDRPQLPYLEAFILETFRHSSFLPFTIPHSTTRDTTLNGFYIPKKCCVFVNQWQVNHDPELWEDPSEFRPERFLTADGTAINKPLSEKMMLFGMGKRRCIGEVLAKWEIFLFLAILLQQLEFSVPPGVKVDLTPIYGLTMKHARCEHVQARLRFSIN
Chain of Ubiquitin carboxyl-terminal hydrolase 1 (Homo sapiens) (O94782 whole entry, looked up): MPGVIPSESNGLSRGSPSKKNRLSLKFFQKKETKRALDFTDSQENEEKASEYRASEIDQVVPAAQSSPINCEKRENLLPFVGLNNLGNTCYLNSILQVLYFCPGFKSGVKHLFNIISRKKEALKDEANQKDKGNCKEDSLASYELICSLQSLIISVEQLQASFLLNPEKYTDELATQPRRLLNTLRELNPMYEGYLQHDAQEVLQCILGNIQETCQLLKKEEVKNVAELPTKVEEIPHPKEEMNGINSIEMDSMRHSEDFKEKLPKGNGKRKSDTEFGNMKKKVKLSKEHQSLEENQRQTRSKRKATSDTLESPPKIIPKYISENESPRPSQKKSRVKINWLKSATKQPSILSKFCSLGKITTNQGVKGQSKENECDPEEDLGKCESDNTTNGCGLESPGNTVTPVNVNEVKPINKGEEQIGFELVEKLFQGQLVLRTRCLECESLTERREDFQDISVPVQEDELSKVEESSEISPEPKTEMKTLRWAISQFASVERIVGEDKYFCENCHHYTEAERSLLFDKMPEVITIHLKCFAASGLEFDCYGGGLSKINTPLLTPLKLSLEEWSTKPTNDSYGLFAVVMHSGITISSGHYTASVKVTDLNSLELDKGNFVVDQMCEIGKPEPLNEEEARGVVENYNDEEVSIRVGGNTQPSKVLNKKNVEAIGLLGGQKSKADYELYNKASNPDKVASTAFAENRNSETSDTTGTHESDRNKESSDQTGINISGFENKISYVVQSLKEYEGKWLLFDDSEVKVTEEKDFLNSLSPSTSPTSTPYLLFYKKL
Chain of Dual specificity protein kinase CLK4 (Homo sapiens) (Q9HAZ1 whole entry, looked up): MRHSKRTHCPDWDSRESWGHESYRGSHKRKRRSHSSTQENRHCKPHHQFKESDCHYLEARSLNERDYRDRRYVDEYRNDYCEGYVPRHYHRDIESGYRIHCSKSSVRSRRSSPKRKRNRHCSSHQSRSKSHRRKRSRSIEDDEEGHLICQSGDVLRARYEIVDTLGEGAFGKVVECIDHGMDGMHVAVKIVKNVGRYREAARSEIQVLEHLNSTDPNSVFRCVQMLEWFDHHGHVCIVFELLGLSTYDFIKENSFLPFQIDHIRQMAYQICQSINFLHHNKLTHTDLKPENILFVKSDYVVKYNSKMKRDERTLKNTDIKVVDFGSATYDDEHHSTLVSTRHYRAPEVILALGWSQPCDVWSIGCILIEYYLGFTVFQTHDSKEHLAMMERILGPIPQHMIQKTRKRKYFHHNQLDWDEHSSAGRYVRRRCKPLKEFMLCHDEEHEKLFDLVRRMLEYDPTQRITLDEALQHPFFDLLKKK
Chain of Lysosomal acid glucosylceramidase (Homo sapiens) (P04062 whole entry, looked up): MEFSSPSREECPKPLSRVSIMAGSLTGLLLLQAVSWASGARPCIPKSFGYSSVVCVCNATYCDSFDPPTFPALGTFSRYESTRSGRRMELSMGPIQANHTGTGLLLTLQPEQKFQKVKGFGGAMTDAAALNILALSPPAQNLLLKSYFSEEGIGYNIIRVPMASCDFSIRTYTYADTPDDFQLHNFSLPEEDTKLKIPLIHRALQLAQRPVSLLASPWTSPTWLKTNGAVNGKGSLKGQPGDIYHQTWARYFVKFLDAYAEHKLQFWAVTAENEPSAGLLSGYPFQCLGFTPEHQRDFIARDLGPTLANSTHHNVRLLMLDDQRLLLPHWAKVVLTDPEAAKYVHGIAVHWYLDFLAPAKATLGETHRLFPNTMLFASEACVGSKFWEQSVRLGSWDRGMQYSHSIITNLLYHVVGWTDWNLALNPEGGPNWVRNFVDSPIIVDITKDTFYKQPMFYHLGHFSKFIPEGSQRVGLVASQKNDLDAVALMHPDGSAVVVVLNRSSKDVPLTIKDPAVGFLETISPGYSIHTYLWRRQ
Chain of Glucocorticoid receptor (Homo sapiens) (P04150 whole entry, looked up, the tested form may be a part): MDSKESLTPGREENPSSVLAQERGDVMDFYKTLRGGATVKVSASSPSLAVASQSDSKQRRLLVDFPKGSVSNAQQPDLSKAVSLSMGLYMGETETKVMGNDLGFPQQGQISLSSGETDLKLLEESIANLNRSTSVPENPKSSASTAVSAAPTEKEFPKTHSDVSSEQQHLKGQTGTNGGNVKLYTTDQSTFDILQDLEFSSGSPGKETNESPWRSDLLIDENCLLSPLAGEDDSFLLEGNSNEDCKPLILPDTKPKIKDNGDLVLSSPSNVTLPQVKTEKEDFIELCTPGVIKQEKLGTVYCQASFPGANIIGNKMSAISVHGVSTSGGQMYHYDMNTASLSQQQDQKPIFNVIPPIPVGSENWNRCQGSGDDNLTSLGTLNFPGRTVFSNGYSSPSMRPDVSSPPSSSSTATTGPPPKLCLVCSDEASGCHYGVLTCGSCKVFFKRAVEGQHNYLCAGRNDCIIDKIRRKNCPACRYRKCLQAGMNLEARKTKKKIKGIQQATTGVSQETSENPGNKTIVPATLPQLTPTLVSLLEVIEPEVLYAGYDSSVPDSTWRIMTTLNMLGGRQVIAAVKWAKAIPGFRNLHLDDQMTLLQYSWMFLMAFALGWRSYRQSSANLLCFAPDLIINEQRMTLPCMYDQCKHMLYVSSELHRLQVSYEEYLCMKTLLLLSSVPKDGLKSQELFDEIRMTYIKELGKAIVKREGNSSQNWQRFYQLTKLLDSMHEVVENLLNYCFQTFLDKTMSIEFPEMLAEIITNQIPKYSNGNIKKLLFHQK
Chain of Cytochrome P450 2C19 (Homo sapiens) (P33261 whole entry, looked up): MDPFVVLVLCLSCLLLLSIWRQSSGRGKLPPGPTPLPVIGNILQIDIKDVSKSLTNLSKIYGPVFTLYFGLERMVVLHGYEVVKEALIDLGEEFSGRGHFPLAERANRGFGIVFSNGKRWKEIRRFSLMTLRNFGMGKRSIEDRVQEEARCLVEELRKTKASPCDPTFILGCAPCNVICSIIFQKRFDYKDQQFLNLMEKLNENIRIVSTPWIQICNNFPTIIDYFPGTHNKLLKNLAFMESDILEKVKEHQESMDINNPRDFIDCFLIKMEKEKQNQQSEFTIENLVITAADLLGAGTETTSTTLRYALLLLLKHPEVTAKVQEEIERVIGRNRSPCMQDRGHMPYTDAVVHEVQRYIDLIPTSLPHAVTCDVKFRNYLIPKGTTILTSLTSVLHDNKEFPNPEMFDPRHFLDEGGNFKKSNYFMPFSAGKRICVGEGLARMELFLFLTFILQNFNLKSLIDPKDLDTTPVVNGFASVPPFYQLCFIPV

CCNc1ncc2nc(CCc3ccccc3)c(=O)n(Cc3ccc(F)cc3)c2n1
active: Potency [2] 3.16 µM | Potency [8] 2.51 µM
inactive: Potency [1] > 11.4 µM | activity change, negative = inhibition [3] 20.5% | activity, negative = inhibition [4] 26.2% | Potency [5] > 9.22 µM | Potency [6] > 46 µM | Potency [7] | Potency [9] | Potency [10] | Potency [11] | Potency [12] | Potency [13] | outcome [14]

COc1cccc(Cn2c(=O)c(-c3cccs3)nc3cnc(N4CCOCC4)nc32)c1
inactive: Potency [1] > 11.4 µM | activity change, negative = inhibition [15] 21.6% | activity change, negative = inhibition [3] 5.78% | Potency [5] > 9.22 µM | Potency [6] > 46 µM | Potency [16] | Potency [10] | Potency [11] | Potency [12] | Potency [13] | outcome [14]

FC(F)(F)c1ccccc1-c1cncnc1NCc1ccccc1
inactive: Potency [1] > 11.4 µM | activity change, negative = inhibition [15] -12.5% | activity change, negative = inhibition [3] -25.7% | activity, negative = inhibition [4] 8.04% | Potency [6] > 46 µM | Potency [7] | Potency [10] | Potency [11] | Potency [12] | Potency [13] | outcome [14]

CCNc1ncc2nc(-c3ccc(Cl)cc3)c(=O)n(Cc3ccc(F)cc3)c2n1
active: Potency [2] 12.6 µM | Potency [18] 0.1 µM
inactive: Potency [1] > 11.4 µM | activity change, negative = inhibition [3] -1.59% | Potency [5] > 9.22 µM | Potency [6] > 46 µM | Potency [7] | Potency [17] | Potency [10] | Potency [11] | Potency [12] | Potency [13] | outcome [14]

COc1ccc(Oc2ncc3nc(-c4ccc(F)cc4)c(=O)n(Cc4cccs4)c3n2)cc1
inactive: Potency [1] > 11.4 µM | activity change, negative = inhibition [3] -29.2% | activity, negative = inhibition [4] -8.36% | Potency [5] > 9.22 µM | Potency [6] > 46 µM | Potency [7] | Potency [16] | Potency [9] | Potency [10] | Potency [11] | Potency [12] | Potency [13] | outcome [14]
active: Potency [2] 5.01 µM

COc1ccc(-c2nc3cnc(OC)nc3n(CCc3ccccc3)c2=O)cc1
inactive: Potency [1] > 11.4 µM | activity change, negative = inhibition [3] 1.97% | activity, negative = inhibition [4] 2.61% | Potency [5] > 9.22 µM | Potency [6] > 46 µM | Potency [7] | Potency [9] | Potency [10] | Potency [11] | Potency [12] | Potency [13] | outcome [14]
active: Potency [2] 6.31 µM

FC(F)(F)c1ccccc1-c1nccc(NCCN2CCOCC2)n1
inactive: Potency [1] > 11.4 µM | activity change, negative = inhibition [15] 27.9% | activity, negative = inhibition [4] -13.3% | Potency [5] > 46 µM | Potency [6] > 46 µM | Potency [7] | Potency [16] | Potency [9] | Potency [10] | Potency [11] | Potency [12] | Potency [13] | outcome [14]

— PubChem BioAssay (NCATS)
